From PubChem
Hits are enriched below; roughly 1.1% of the tested compounds scored in any of these assays.
HTR5A inv ctr: HTR5A inverse agonism, opioid heterodimer counter-screen | inhibition, % at 9.3 µM | HTR5A cell line, luminescence | P47898 | AID 504634 | actives 0.083% (n = 340,000); in the data active = inhibition mostly above about 23%, no sharp cut-off; inactive = mostly below about 18%;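 note: 0% = cells with DMSO and 100% = no-cell wells with DMSO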
Target sequence (P47898 whole entry, looked up): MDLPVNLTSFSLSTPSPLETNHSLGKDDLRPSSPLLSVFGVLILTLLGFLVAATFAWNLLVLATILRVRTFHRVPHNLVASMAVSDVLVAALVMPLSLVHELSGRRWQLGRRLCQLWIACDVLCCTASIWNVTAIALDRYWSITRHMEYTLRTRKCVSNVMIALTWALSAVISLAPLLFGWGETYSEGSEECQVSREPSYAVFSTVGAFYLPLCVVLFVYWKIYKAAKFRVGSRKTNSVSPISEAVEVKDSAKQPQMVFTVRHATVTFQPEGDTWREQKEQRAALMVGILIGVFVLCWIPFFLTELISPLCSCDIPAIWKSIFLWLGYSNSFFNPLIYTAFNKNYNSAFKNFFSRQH
OPRM1-OPRD1 inv: mu-delta opioid heterodimer inverse agonism. actives 0.21% (n = 340,000). inhibition, % at 9.3 µM. cell-based MOR-DOR heterodimer luminescence; in the data active = inhibition above about 22%, passing the limit was not always enough;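 note: 0% = cells with DMSO and 100% = wells without cells with DMSO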
HTR5A ag: counter-screen for OPRM1-OPRD1 agonists: human HTR5A agonism | P47898 | HTR5A agonist assay, luminescence, cell-based | activation, % at 9.3 µM | actives 0.61% (n = 340,000) | AID 504692; in the data active = activation mostly above about 9.5%, no sharp cut-off; inactive = mostly below about 7.6%;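 note: 0% = cells with vehicle only and 100% = reference agonist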
MOR-DOR ag: agonists of human mu-delta opioid receptor heterodimerization; P35372+P41143; actives 0.3% (n = 340,000); cells, OPRM1-OPRD1 heterodimerization, luminescence; activation, % at 9.3 µM; AID 504326; in the data active = activation above about 18%;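 note: 0% = vehicle-treated cells and 100% = reference agonist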
OPRM1-D1 inv cf: confirmation of human OPRM1-OPRD1 heterodimerization inverse agonists | shares compounds with OPRM1-OPRD1 inv | cells expressing OPRM1/OPRD1 heterodimer, luminescence | inhibition, % at 9.3 µM | actives 20% (n = 580) | AID 504900; in the data active = inhibition above about 32%;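 note: 0% = cells with DMSO and 100% = wells lacking cells with DMSO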
HTR5A inv ctr2: HTR5A inverse agonism, opioid heterodimer counter-screen | shares compounds with OPRM1-OPRD1 inv | HTR5A-expressing cells, luminescence | inhibition, % at 9.3 µM | 580 tested, under 10 active; call rule not given here;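 note: 0% = cells with DMSO and 100% = no-cell wells with DMSO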
Active calls of the source: *; i = inactive; · = not tested or not shown.

SMILES	HTR5A inv ctr	OPRM1-OPRD1 inv	HTR5A ag	MOR-DOR ag	OPRM1-D1 inv cf	HTR5A inv ctr2
Cc1c(Cl)cccc1NC(=S)NNc1ncc(C(F)(F)F)cc1Cl	41	43*	-8	-8	25	28
CC(=O)Nc1ccc(CN2CCC(CO)(CCOc3ccccc3)CC2)cc1	-6	-18	2	4	·	·
Cc1cccc(C)c1OCC(=O)NNC(=S)NC(=O)C1CC1	29	36*	-6	-7	-72	-36
COc1ccc(-n2c(C)cc(/C=C3\C(=O)NN(c4ccccc4)C3=O)c2C)cc1	7	-4	1	1	·	·
COc1ccc2c(c1)CCC1C2CCC2(C)C(O)C(=O)CC12 (stereo not given)	-10	-3	3	1	·	·
O=C(CCN1C(=O)[C@@H]2Cc3ccccc3CN2C1=O)N[C@H](Cc1ccccc1)C(=O)O	-13	8	-3	-2	·	·
O=C(CN1C(=O)C2CC=CCC2C1=O)OCC(=O)c1ccc(Cl)c([N+](=O)[O-])c1 (stereo not given)	38*	89*	-5	-16	59*	21
CCOC(=O)c1nnn(CC(=O)N2N=C(c3ccccc3)CC2c2ccccc2)c1C(=O)OCC (stereo not given)	-7	0	-1	0	·	·
Cc1ccc(C(=O)Nc2ccccc2[N+](=O)[O-])cc1S(=O)(=O)N1CCOCC1	-3	39*	2	-6	-430	5
O=C(Nc1ncn[nH]1)C(F)(F)C(F)F	5	4	-1	-1	·	·
Nc1c(N(Cc2ccco2)C(=O)c2ccccc2F)c(=O)[nH]c(=O)n1Cc1ccccc1	9	3	0	0	·	·
CC(C)CCn1cnc2c(oc3nc4c(cc32)CCCC4)c1=O	2	3	-2	-1	·	·
Cc1ccc(C(=O)N2CCCCC2C(=O)O)cc1S(=O)(=O)N1CCCCC1 (stereo not given)	6	8	-2	-2	·	·
ON1C(c2ccccc2C(F)(F)F)N(O)[C@H]2CCCC[C@H]21 (stereo not given in full)	0	41*	0	-7	13	-6
O=C1c2ccccc2-c2nccnc21	39*	80*	-5	-14	87*	11
O=c1c2ccccc2nc2n1CCc1c-2[nH]c2ccccc12	-29	-40	14	7	·	·
CCn1ccnc1CNCc1cn(-c2cc(C)ccc2C)nc1-c1ccccc1	2	-12	-4	2	·	·
Cc1cccc(-c2cc3c(nn2)-c2ccccc2C3=O)c1	11	88*	-5	-18	i	-54
O=C1N[C@@H](Cc2ccccc2)COC(=O)[C@@H](Cc2ccc(F)cc2)CC/C=C/C[C@H]1CC(=O)N(CCO)Cc1ccccc1	10	-6	3	1	·	·
O=C(NNc1ccc(Cl)cc1)c1sccc1Cl	10	47*	-5	-9	1	13
CNc1sc(C(=O)c2ccccc2F)c(N)c1-c1nc2ccccc2s1	23	48*	-6	-9	-54	-23
Cn1c(/C=C/c2cccc([N+](=O)[O-])c2)c([N+](=O)[O-])c(=O)n(C)c1=O	13	29*	-5	-6	i	4
NC(=O)c1cc(Cc2ccccc2)sc1NC(=O)c1ccco1	-10	-5	3	1	·	·
N#C/C(=C\c1c(F)cccc1Cl)C(=O)NC1CC1	-9	-19	-1	3	·	·
O=C1C(NS(=O)(=O)c2cccs2)=C(N2CCOCC2)C(=O)c2ccccc21	39	41*	-1	-8	6	7
SMILES	HTR5A inv ctr	OPRM1-OPRD1 inv	HTR5A ag	MOR-DOR ag	OPRM1-D1 inv cf	HTR5A inv ctr2
Cc1cc(C(=O)NNc2ccc(C)c(C)c2)no1	9	58*	-3	-12	-36	-27
O=C(COC(=O)c1cc(S(=O)(=O)NCc2ccccc2)ccc1O)c1cc2ccccc2o1	9	41*	-3	-8	-209	-8
Cc1ccccc1Nc1nc(-c2ccccc2)c(C(=O)Nc2cccnc2)s1	-4	12	0	-3	·	·
CCCC(=O)Nn1cnc2c(c1=O)C1(CCCC1)Cc1ccccc1-2	-51	9	3	-2	·	·
O=C(Cc1ccccc1)NCC(=O)OCC(=O)c1cccc([N+](=O)[O-])c1	19	64*	-8	-13	58*	8
O=C1C(=O)N(CCS(=O)(=O)c2ccccc2)c2ccc(F)cc21	10	53*	-1	-10	-34	-2
CC(=O)c1cccc(N=C2C(=O)Nc3ccccc32)c1	21	59*	-1	-9	37*	4
CC(Sc1ccc(Cl)cc1)C(=O)NCC(c1ccco1)N1CCCCC1 (stereo not given)	-12	-11	4	2	·	·
O=C1Nc2ccccc2C1=Nc1ccc2[nH]c3ccccc3c2c1	17	49*	-4	-9	i	-66
